# Screening data: PubChem, several laboratories
# This is a sample that favours compounds with a hit; in the whole collection about 2.2% have one here.
# IEC-6 cytotox = cytotoxicity in IEC-6 intestinal epithelial cells, primary screen, cytotoxicity control for KLF5 inhibitor project, cell-based, luminescence. IEC-6 cytotoxicity, luminescence viability. inhibition, % at 5 µM. 290,000 tested, 0.78% active. AID 1825, 2009; in the data active = inhibition above about 22%;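 also: 0% = plate median of test compound wells and 100% = cytotoxic reference compound wells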
# Ba/F3 V617F tox = reduced viability of JAK2V617F-dependent Ba/F3 cells, primary screen, JAK2V617F inhibitor project, cell-based, Ba/F3 EpoR-JAK2V617F, luminescence | 220,000 tested, 1.1% active | ATP luminescence | inhibition, % at 5.6 µM;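 active = inhibition above the campaign mean plus 3 SD over all tested compounds, cut at about 24% in these data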;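 also: cytokine-independent growth of Ba/F3 cells driven by EpoR plus mutant JAK2; 0% = DMSO-treated cells and 100% = JAK inhibitor I control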
# BaF3 tox = parental Ba/F3 cell viability inhibition, counter-screen for JAK2V617F inhibitor project, murine pro-B, CellTiter-Glo luminescence; CellTiter-Glo ATP luminescence; inhibition, % at 5.6 µM; 220,000 tested, 1.1% active; AID 1486, 2009;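 active = inhibition above a per-campaign cutoff, the mean inhibition of all tested compounds plus 3 SD, cut at about 27% in these data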;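 also: 0% = DMSO wells and 100% = JAK Inhibitor I control wells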
# APP transl inh = inhibitors of APP translation via 5'UTR reporter, primary screen, APP 5'UTR luciferase, SH-SY5Y cells; 190,000 tested, 0.82% active; inhibition, % at 2 µM; AID 1285, 2008; SH-SY5Y APP 5'UTR-luciferase reporter, luminescence;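 active = inhibition above a set limit, derived from the sample mean plus 3 SD, cut at about 45% in these data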
# aSyn UTR inh = MLPCN primary screen, SNCA 5' untranslated region; alpha-synuclein 5'UTR reporter, inhibitor activity; inhibition, % (tested at 7.5 µM); 300,000 tested, 0.82% active; AID 1813, 2009; in the data active = inhibition above about 60%;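 also: H4 neuroglioblastoma cells stably carrying SNCA 5'UTR luciferase fusion; 0% = DMSO wells and 100% = positive control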
# KLF5 inh = KLF5 expression inhibitors, primary screen, DLD-1 cells, luminescence; DLD-1 KLF5 promoter-luciferase reporter; inhibition, % at 5 µM; 290,000 tested, 0.23% active; AID 1700, 2009;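 active = inhibition above a per-plate limit of that plate's mean compound inhibition plus 3 SD, cut at about 60% in these data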;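 also: 0% = DMSO wells and 100% = LY294002 at 200 µM; higher means less KLF5 promoter-driven luciferase light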
# * = called active by the depositor; i = inactive; . = not tested or not shown.
SMILES,IEC-6 cytotox,Ba/F3 V617F tox,BaF3 tox,APP transl inh,aSyn UTR inh,KLF5 inh
Cc1cccc(NC(=S)N/N=C/c2c[nH]c3ccccc23)c1,12,-5,-1,86*,-65,5
CC(=O)/C=C/n1c(=S)oc2ccccc21,6,16,5,87*,-30,-45
CCOC(=O)c1cc(=O)[nH]c2ccccc12,3,0,6,16,23,-36
COc1ccc(NC(=O)c2ccc(NS(=O)(=O)c3c(C)noc3C)cc2)cc1OC,-13,0,97*,18,-2,-23
CCOCCCNC(=O)c1c(N)n(-c2ccc3c(c2)OCO3)c2nc3ccccc3nc12,22,36*,60*,.,21,-1
Cc1ccc(NC(=O)c2ccc(S(=O)(=O)N3CCOCC3)cc2)c(C)c1,-2,.,.,.,4,-28
CCc1ccc(/C=C2\SC(=S)N(CCCC(=O)Nc3ccccn3)C2=O)cc1,-4,-1,4,51*,73*,-8
COC(=O)c1ccccc1NC(=O)c1nc(S(=O)(=O)Cc2ccccc2)ncc1Cl,9,.,.,.,34,40
CCn1ccnc1CN1CCCCC1C(=O)Nc1ccc(Oc2cccnc2)cc1 (centres undefined),9,.,.,.,-43,2
COc1ccc(-n2cc(-c3ccc(OC(F)F)cc3)[n+]3c2CCCCC3)cc1,10,72*,64*,-6,15,6
CCc1ccc2c(c1)C1(NN=C(c3cccc4ccccc34)S1)C(=O)N2 (centres undefined),1,-3,4,11,76*,-16
Cc1ccc(C)c(NC(=S)N=Nc2c(O)n(C)c3ccc(S(=O)(=O)N4CCOCC4)cc23)c1,-12,-3,4,25,78*,-17
CC1=CC(C)C2COC(c3ccc[n+](C)c3)C1C2C (centres undefined),-7,35*,40*,-3,-7,-56
CCCCn1c(CN(C)Cc2ccccc2)nc2c1c(=O)n(C)c(=O)n2C,8,7,29*,-7,-1,-28
CC1CCCN(S(=O)(=O)c2ccc(NC(=O)CNC3CCCC3)cc2)C1 (centres undefined),3,.,.,.,1,-7
COc1ccc(CCNS(=O)(=O)c2ccc(N3CCCC3=O)cc2)cc1,-2,-3,3,-5,-19,-42
CCOC(=O)c1cccc(NC(=O)/C=C/c2ccc3c(c2)OCO3)c1,5,7,10,14,106*,23
Cc1ccc(-n2nc3c(=O)n(CCCC(=O)NCc4cccc(Cl)c4)nc(C)c3c2C)cc1,14,.,.,.,45,-10
CCN=C1S/C(=C\c2cn(CC(=O)NCc3ccco3)c3ccccc23)C(=O)N1CC,3,.,.,.,65*,-16
Cc1ccc2nc(N/C(=N/S(=O)(=O)c3ccc(F)cc3)c3ccccc3)sc2c1,-1,-3,5,-32,-107,-85
COCC(C)NC(=O)NC1(C(F)(F)F)Oc2ccc(Cl)cc2O1 (centres undefined),1,38*,35*,26,-25,-18
O=C(O)CCCCCNS(=O)(=O)c1cccc2c1C(=O)c1ccccc1C2=O,26*,6,13,3,3,-1
CC1(C)CC2(CCO1)OC(=O)CC2C(=O)Nc1ccccc1Cl (centres undefined),-2,3,90*,7,-28,2
O=C(NNC(=O)c1cc(C(F)(F)F)cc(C(F)(F)F)c1)c1ccc(Cl)cc1,-1,-4,62*,.,6,-16
CC1(C)CC(=O)C2=C(C1)N(c1cccc(Cl)c1)C(=O)NC2(C(F)(F)F)C(F)(F)F,1,-3,5,-16,8,11
SMILES,IEC-6 cytotox,Ba/F3 V617F tox,BaF3 tox,APP transl inh,aSyn UTR inh,KLF5 inh
CC1(C)CC(N2CCOCC2)=CC(=[N+]2CCOCC2)C1,-4,-2,5,-6,-9,-21
O=C(Nc1ccc(OCC(F)(F)C(F)F)c(C(F)(F)F)c1)c1ccccc1O,2,48*,87*,-9,42,4
CCCNC(=O)c1ccc2c(=O)c(O)c(-c3ccc(F)cc3)[nH]c2c1,.,.,.,.,81*,.
Cc1nc2ccccc2c(=O)n1/N=C/c1ccc([N+](=O)[O-])o1,0,1,-5,.,-64,-8
CN[C@H]1CCc2cc(OC)c(OC)c(OC)c2-c2ccc(OC)c(=O)cc21,.,.,.,.,90*,.
O=S(=O)(Nc1ccc(N2CCCCC2)cc1)c1ccc(F)cc1,1,-2,0,.,-25,-17
O=C(N/N=C/c1cccs1)c1n[nH]c2c1CCCC2,8,2,2,.,82*,-6
Oc1c(C(Nc2cccc(C(F)(F)F)c2)c2cccnc2)ccc2cccnc12 (centres undefined),-2,-3,3,3,-27,-7
Cc1csc(NC(=O)c2ccc(N3CCCC3=O)cc2)n1,-2,-3,10,-47,101*,-121
O=C(Nc1nc2ccccc2[nH]1)c1ccccc1OC(F)F,11,.,.,.,1,-76
Cc1ccc(NC(=O)c2ccc(Cl)c(S(=O)(=O)N3CCCCCC3)c2)nc1,.,.,.,.,-22,.
O=c1c2nncn2c2cc(C(F)(F)F)ccc2n1CCNc1ncc(C(F)(F)F)cc1Cl,-6,0,-5,.,26,-36
C=CCn1c(O)c(N=NC(=O)c2ccc3c(c2)OCO3)c2ccccc21,-2,-3,-1,50*,-27,-20
CCn1c2c(c(=N)c3c1CCC3)CCC2,0,12,28*,-2,6,-30
CNC[C@@H](CC1CCCCC1)NC[C@H](CC(C)C)NCCc1cccc(C(F)(F)F)c1,-6,.,.,.,122*,10
CC1(c2ccc(Cl)cc2Cl)OCC(Cn2ccnc2)O1 (centres undefined),2,0,95*,-14,17,-17
CC(Oc1ccc([N+](=O)[O-])cc1)C(=O)NCC1CCCO1 (centres undefined),-1,.,.,.,10,-13
CC(C)c1cc(NCCOCCO)n2c(nc3ccccc32)c1C#N,1,.,.,.,1,-2
C/C(=N\NC(=O)c1nnn(-c2nonc2N)c1CN1CCCCC1)c1ccccc1O,-5,.,.,.,-8,-17
CCOc1ccccc1-n1c(SCC(=O)Nc2ccc(CC)cc2)nc2n[nH]c(C)c2c1=N,7,2,1,-8,84*,-8
Cc1ccc(C(=O)NCC(=O)OCC(=O)Nc2ccc3[nH]c(=O)[nH]c3c2)cc1,.,.,.,.,-5,.
CCn1nnc2cc(C(=O)NCCc3ccccc3F)ccc21,4,.,.,.,63*,4
O=C(N/N=C/c1ccc(O)cc1O)c1ccncc1,-3,.,.,.,8,6
Cc1ccccc1C(=O)Nc1ccnn1C1CCN(C(=O)c2ccoc2)CC1,-1,.,.,.,-13,-18
